According to PubChem BioAssay (NCATS):
Inconclusive results are not listed. A call without a number means that no potency is given here. Values without a mark were called inactive. The source made the active and inactive calls. Calls come from the whole dose curve; as a rule, active = well fitted cell-killing curve with a large enough effect; inconclusive = small, poorly fitted or top-dose-only effect, or effect the other way; inactive = flat fitted curve, though single readings scatter.

Assays:
Experiment in all cases: Primary qHTS to identify gynecologic anti-cancer compounds using libraries of approved drugs and bioactive compounds (AID 1345084); note: nearly all actives have a fitted effect of over 55% in size
C33A = conditions: Gynecologic cancer cell panel viability, ATPlite luminescence, 48 h; series mostly up to 57.5 µM
Summary of the method: (§1)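 ATP-based viability (ATPlite), 1,000 cells/well, 16 h pre-incubation, 48 h compound at 37 C, 5% CO2, 15 min RT before read.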

CAOV3 = conditions: Gynecologic cancer cell panel viability, ATPlite luminescence, 48 h; series mostly up to 57.5 µM
Summary of the method: as §1

CASKI = conditions: Gynecologic cancer cell panel viability, ATPlite luminescence, 48 h; series mostly up to 57.5 µM
Summary of the method: as §1

Es-2 = conditions: Gynecologic cancer cell panel viability, ATPlite luminescence, 48 h; series mostly up to 57.5 µM
Summary of the method: as §1

HeLa = conditions: Gynecologic cancer cell panel viability, ATPlite luminescence, 48 h; series mostly up to 57.5 µM
Summary of the method: as §1

Hek293T = conditions: Gynecologic cancer cell panel viability, ATPlite luminescence, 48 h, control line for the selectivity index; series mostly up to 57.5 µM
Summary of the method: as §1

JEG-3 = conditions: Gynecologic cancer cell panel viability, ATPlite luminescence, 48 h; series mostly up to 57.5 µM
Summary of the method: as §1

OV90 = conditions: Gynecologic cancer cell panel viability, ATPlite luminescence, 48 h; series mostly up to 57.5 µM
Summary of the method: as §1

PA-1 = conditions: Gynecologic cancer cell panel viability, ATPlite luminescence, 48 h; series mostly up to 57.5 µM
Summary of the method: as §1

SKOV3 = conditions: Gynecologic cancer cell panel viability, ATPlite luminescence, 48 h; series mostly up to 57.5 µM
Summary of the method: as §1

Tov-21-G = conditions: Gynecologic cancer cell panel viability, ATPlite luminescence, 48 h; series mostly up to 57.5 µM
Summary of the method: as §1

Tov112D = conditions: Gynecologic cancer cell panel viability, ATPlite luminescence, 48 h; series mostly up to 57.5 µM
Summary of the method: as §1
Potency is the fitted concentration of half-maximal effect.

| SMILES | Potency (C33A) | Potency (CAOV3) | Potency (CASKI) | Potency (Es-2) | Potency (HeLa) | Potency (Hek293T) | Potency (JEG-3) | Potency (OV90) | Potency (PA-1) | Potency (SKOV3) | Potency (Tov-21-G) | Potency (Tov112D) |
| --- | --- | --- | --- | --- | --- | --- | --- | --- | --- | --- | --- | --- |
| C=C(CO)C12OC1C1(C)C(=CC2=O)C(O)C(O)CC1C (stereo not given) | inactive | inactive | inactive | inactive | inactive | inactive | inactive | inactive | inactive | inactive | inactive | inactive |
| CC1(C)C[C@H](O)C[C@@]2(C)OC(=O)C=C12 | inactive | inactive | inactive | inactive | inactive | inactive | inactive | inactive | inactive | inactive | inactive | inactive |
| CC(=O)OC1CC2(C)C3=CCC4(C)C5C(O)C(O)C(C(C)C)C5(C)CCC4(C)C3CCC2C(C)(C)C1OC1OC(CO)C(O)C(O)C1O (stereo not given) | inactive | inactive | inactive | inactive | inactive | inactive | inactive | inactive | inactive | inactive | inactive | inactive |
| CC(=O)C1=CCC2C3CCC4CC(O[C@@H]5O[C@H](CO)[C@@H](O[C@@H]6O[C@@H](C)[C@H](O)[C@@H](O)[C@H]6O)[C@H](O)[C@H]5O[C@@H]5O[C@H](CO)[C@@H](O)[C@H](O)[C@H]5O)CCC4(C)C3CCC12C (stereo not given in full) | inactive | inactive | inactive | inactive | inactive | inactive | inactive | inactive | inactive | inactive | inactive | inactive |
| CCC(Nc1ncnc2nc[nH]c12)c1nc2cccc(F)c2c(=O)n1-c1ccccc1 (stereo not given) | inactive | inactive | inactive | inactive | inactive | inactive | inactive | inactive | inactive | inactive | inactive | inactive |
| CSc1ccc(C(=O)N[C@@H]2CCCC[C@@H]2NC(=O)CNC(=O)c2cc(C(F)(F)F)ccc2NC(=O)NC(C)C)cc1 | inactive | inactive | inactive | inactive | inactive | inactive | inactive | inactive | inactive | inactive | inactive | inactive |
| CCn1cc(NC(=S)Nc2cc(Cl)ccc2OC)c(C(N)=O)n1 | inactive | inactive | inactive | inactive | inactive | inactive | inactive | inactive | inactive | inactive | inactive | inactive |
| CC1=C(CCC(C)O[C@@H]2O[C@H](CO)[C@@H](O)[C@H](O)[C@H]2O)C(C)(C)CCC1=O (stereo not given in full) | inactive | inactive | inactive | inactive | inactive | inactive | inactive | inactive | inactive | inactive | inactive | inactive |
| CC1CCC2(OC1)OC1CC3C4CCC5C[C@@H](O[C@@H]6O[C@H](CO[C@@H]7OC[C@@H](O)[C@H](O)[C@H]7O)[C@H](O)[C@H](O)[C@H]6O)CC[C@]5(C)C4CC[C@]3(C)C1C2C (stereo not given in full) | inactive | inactive | inactive | inactive | inactive | inactive | inactive | inactive | inactive | inactive | inactive | inactive |
| COc1cc(/C=C/CO)cc(OC)c1O[C@@H]1O[C@H](CO[C@@H]2O[C@H](CO)[C@@H](O)[C@H](O)[C@H]2O)[C@@H](O)[C@H](O)[C@H]1O | inactive | inactive | inactive | inactive | inactive | inactive | inactive | inactive | inactive | inactive | inactive | inactive |
| C=C1C[C@@]23CCC4[C@@](C)(CCC[C@@]4(C)C(=O)OC)C2CC[C@@H]1C3 (stereo not given in full) | inactive | inactive | inactive | inactive | inactive | inactive | inactive | inactive | inactive | inactive | inactive | inactive |
| Nc1ncnc2c1nc(N)n2[C@@H]1O[C@H](CO)[C@@H](O)[C@H]1O | 3.55 µM (active) | 1.26 µM (active) | 3.16 µM (active) | 3.16 µM (active) | 5.01 µM (active) | 7.94 µM (active) | 15.8 µM (active) | 3.55 µM (active) | 4.47 µM (active) | 3.16 µM (active) | 3.16 µM (active) | 3.55 µM (active) |
| CC(C)CC1NC(=O)C(C)NC(=O)C(CC(C)C)OC(=O)CCCNC1=O (stereo not given) | inactive | inactive | inactive | inactive | inactive | inactive | inactive | inactive | inactive | inactive | inactive | inactive |
| CC1=CC(=O)C2C(C)(C)CCC[C@]2(C)[C@H]1CO (stereo not given in full) | inactive | inactive | inactive | inactive | inactive | inactive | inactive | inactive | inactive | inactive | inactive | inactive |
| CC1=CC(=O)[C@H]2C(C)(C)CCC[C@]2(C)[C@@]1(O)CO | inactive | inactive | inactive | inactive | inactive | inactive | inactive | inactive | inactive | inactive | inactive | inactive |
